The target in the assay is FNTB. The experiment in a line: pooled miR-30 sensor sort-seq; sequence = guide strand. The settings on record: shRNA.
TTGAACTTGTAAGAACTGAAGA showed a sensor-assay potency score (higher = more potent) of -0.977.

For the sequence TTTTCTTCTACTTTTGCCTGTT, the sensor-assay potency score (higher = more potent) was found to be 0.0828. On to TATTGAAACGTATAAACCTTGT, for which the sensor-assay potency score (higher = more potent) is -0.892. TTTGCCTGTTCTATGGACGTGA registered a sensor-assay potency score (higher = more potent) of 0.213. TCATGCAACATGGCTCCGCTGC: the sensor-assay potency score (higher = more potent) was -1.29.

Sequence TTTCAGATAATGGAAGTGCTTC gave a sensor-assay potency score (higher = more potent) of -0.367.

TCTGTAGCCACTATCTGGGGGA: the sensor-assay potency score (higher = more potent) worked out at 0.162. To AAGAACTGAAGACCTCTTGGAT belongs -0.153; to TAAACCTTGTCTGACTGGGGAG, -0.535. In turn, TTCTGTAGAAAGTATGTAGTGG showed a sensor-assay potency score (higher = more potent) of 0.598. To TACTGAAGAAGCTTCTCTCTGT belongs 0.515.

TACTTTTGCCTGTTCTATGGAC yielded a sensor-assay potency score (higher = more potent) of -0.547. For TACAAGGTGGTTGAACTTGTAA, the sensor-assay potency score (higher = more potent) was -0.905. On to TCCTCCTTCAAATCGCATCTGC, for which the sensor-assay potency score (higher = more potent) is -0.214. The sequence TCATCTAGCAGTTCCAAGCTGT gave a sensor-assay potency score (higher = more potent) of 0.0729. Regarding TTGTCGAAGGCCTCTTTTCAGA, the sensor-assay potency score (higher = more potent) is -1.02.

The record behind these values is the OligoGym collection.
Note: reference of the scale not given here.
